The list is not random: actives were taken first. Their share in the collection is about 2%.
mut p53 react – re-activators of the mutant p53 pathway; AID 624151; hit rate 1.5% among 28,000; SW480 PUMA-promoter luciferase, p53 mutant reactivation; activation, % at 9.98 µM; in the data active = activation above about 52%
ID4 SMM – binders of human ID4 protein | small molecule microarray, Flag-ID4 binding, fluorescence F/B | calls only | hit rate 1.2% among 31,000 | AID 624137; call rule not given here;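 also: a binder raises fluorescence above local background on the spot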
STK33 inh – human STK33 kinase inhibition; inhibition, % at 12.5 µM; hit rate 0.44% among 27,000; ADP-Glo luminescence, MBP substrate; in the data active = inhibition above about 20%
Target sequence (Q9BYT3 whole entry, looked up): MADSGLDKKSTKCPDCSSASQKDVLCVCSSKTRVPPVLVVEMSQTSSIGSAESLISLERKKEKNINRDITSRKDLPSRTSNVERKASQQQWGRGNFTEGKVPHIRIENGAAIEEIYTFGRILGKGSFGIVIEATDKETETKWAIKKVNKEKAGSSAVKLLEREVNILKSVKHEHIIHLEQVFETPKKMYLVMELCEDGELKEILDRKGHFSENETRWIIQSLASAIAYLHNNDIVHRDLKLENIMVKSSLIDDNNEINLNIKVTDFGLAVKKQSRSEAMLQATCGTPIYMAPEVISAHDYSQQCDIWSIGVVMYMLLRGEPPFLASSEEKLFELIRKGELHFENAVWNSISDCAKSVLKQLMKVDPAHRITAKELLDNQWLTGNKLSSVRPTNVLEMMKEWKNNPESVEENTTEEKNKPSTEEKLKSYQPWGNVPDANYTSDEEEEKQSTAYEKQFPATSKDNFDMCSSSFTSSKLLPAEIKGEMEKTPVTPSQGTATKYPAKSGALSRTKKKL
An asterisk follows results filed as active; i = inactive; . = not tested or not shown; + = active, no number.

SMILES	mut p53 react	ID4 SMM	STK33 inh
Cc1cc(C)c(C#N)c(SCC(=O)Nc2sc3c(c2C#N)CCC3)n1	41	i	3
COc1ccc(S(=O)(=O)N(C)CC(=O)Nc2cc(Cl)c(Cl)cc2Cl)cc1	14	i	-4
O=c1c(-c2ccc(O)cc2)coc2cc(OC3OC(CO)C(O)C(O)C3O)cc(O)c12 (centres undefined)	90*	i	2
O=C(Nc1ccc(S(=O)(=O)NCC2CCCO2)cc1)C1CCCO1 (centres undefined)	-1	i	0
CC(C)(O)[C@@H]1Cc2cc3ccc(=O)oc3cc2O1	54*	i	1
CS(=O)(=O)N(CC(=O)Nc1cccc(Br)c1)c1cccc2ccccc12	8	i	4
Cc1cc(C)c(C#N)c(SCC(=O)Nc2ccc(C(N)=O)cc2)n1	105*	i	-3
O=C(Nc1ccccc1C(=O)NCc1ccco1)c1ccccc1Cl	0	i	-1
C[C@@H]1O[C@@H](O[C@H]2[C@H](OC(=O)[C@]34CCC(C)(C)C[C@H]3C3=CCC5[C@@]6(C)C[C@H](O)[C@H](O[C@@H]7O[C@H](C(=O)O)[C@@H](O)[C@H](O)[C@H]7O)[C@@](C)(CO)C6[C@H](O)C[C@@]5(C)[C@]3(C)C[C@H]4O)O[C@@H](CO)[C@@H]2O)[C@H](O)[C@H](O)[C@H]1O[C@@H]1OC[C@@H](O)[C@H](O[C@H]2OC[C@](O)(CO)[C@H]2O)[C@H]1O (some centres undefined)	11	i	-4
Cc1cc(=O)oc2cc(OC(C)C(=O)Nc3sc4c(c3C#N)CCCC4)ccc12 (centres undefined)	4	i	-1
Cc1ccc(NC(=O)C(=O)NCc2ccccn2)cc1C	94*	i	1
Cc1cccc(Cn2nc(C(C)(C)C)cc2C(=O)Nc2cccnc2)c1	.	.	0
C[C@@H]1CN([C@H](C)CO)C(=O)c2cccc(NC(=O)c3nc4ccccc4s3)c2O[C@H]1CN(C)C(=O)Nc1cccc2ccccc12	-10	+	.
Cc1nccn1CC(O)COc1ccccc1Br (centres undefined)	-8	i	0
CCOC(=O)c1c(NC(=O)CSc2ncn[nH]2)sc2c1CCCC2	-1	i	-3
O=C(NC(=S)NCc1cccnc1)c1ccc(-c2cccc([N+](=O)[O-])c2)o1	48	i	9
Brc1c(Br)c(Br)c2n[nH]nc2c1Br	.	i	20*
CCOCCCNc1nc2c([nH]1)c(=O)n(C)c(=O)n2C	-6	i	-3
CCc1ccccc1NC(=O)CSc1nnc(C)s1	7	i	-1
Cc1cc(C)cc(OCC(=O)Nc2cc(-c3nc4ccc(C)cc4o3)ccc2C)c1	-16	i	11
CC(C)Cc1c(O)nc(SCC(=O)NC(C)(C)C)[nH]c1=O	.	.	0
CC1(C)CC(=O)c2c(O)cc(OCC(=O)c3ccccc3)cc2O1	62*	i	3
CCCCOc1ccc(C(=O)CCN2CCCCC2)cc1	.	.	2
O=C(O)CNc1ncnc2oc(-c3ccccc3)c(-c3ccccc3)c12	9	i	43*
Nc1cccc(-c2cc3c(Oc4cccc(O)c4)ncnc3[nH]2)c1	2	.	69*
SMILES	mut p53 react	ID4 SMM	STK33 inh
Cc1cc(N(CC(=O)Nc2cc(Cl)ccc2Cl)S(C)(=O)=O)ccc1Br	-4	i	2
COc1cc2oc(-c3ccc(O)cc3)cc(=O)c2c(O)c1OC	-17	i	60*
O=C(Nc1cc(-c2ccc(Cl)cc2)nn1-c1ccc(F)cc1)C1CCC1	1	i	.
C[C@@H]1CN([C@H](C)CO)C(=O)c2cc(C3=CCCCC3)cnc2O[C@H]1CN(C)Cc1ccc(C(=O)O)cc1	4	+	.
COc1cccc2oc(-c3ccccc3)cc(=O)c12	-39	i	1
CC(Oc1ccccc1-c1ccccc1)c1n[nH]c(=S)n1-c1ccccc1 (centres undefined)	.	.	1
COc1ccc(-c2coc3c(OC)c(OC)cc(OC)c3c2=O)cc1	.	i	0
c1ccc(-c2noc(COc3cccc4ccccc34)n2)nc1	87*	i	-1
COC(=O)c1c(NC(=O)Cn2ccc([N+](=O)[O-])n2)sc2c1CCCC2	19	i	-1
COc1ccc(S(=O)(=O)N(C)CC(=O)Nc2cccc(C(F)(F)F)c2)cc1Cl	-2	i	0
C[C@@H]1CN([C@H](C)CO)C(=O)c2cccc(NC(=O)Nc3ccc4c(c3)OCO4)c2O[C@H]1CN(C)C	60*	i	.
CC1=CC(C)(C)Nc2ccc(OC(=O)CN3C(=O)c4cccc([N+](=O)[O-])c4C3=O)cc21	-13	i	-2
N#CCc1ccc(NC(=O)CN2C(=O)c3ccccc3S2(=O)=O)cc1	-13	i	5
CC(C)=CCc1c(O)ccc2c(=O)c(-c3ccc(O)cc3)coc12	-5	.	.
COc1cc2c(cc1NC(=O)CSc1ccccn1)oc1ccccc12	38	i	-1
CNC[C@H]1OCCCC[C@H](C)Oc2ccc(NS(=O)(=O)c3cccs3)cc2C(=O)N([C@@H](C)CO)C[C@@H]1C	11	+	.
COc1ccc(Cl)cc1NC(=S)NCCCn1nc(C)c(Br)c1C	13	i	1
COC(=O)[C@@]1(Cc2ccccc2N=[N+]=[N-])N=C(c2ccc(OCCCO)cc2)O[C@H]1c1ccccc1N=[N+]=[N-]	.	.	10

High-throughput results deposited in PubChem by Broad Institute.
